The record followed here is PubChem BioAssay (EPA / NIEHS).

The source made the active and inactive calls. How the source made its calls: active means hit-call score of the fitted dose curve at least 0.9, where 1 is the maximum; inactive means score below 0.9.

Holding throughout (settings): mRNA level, 48 h; actives raise or lower the signal
Read-out in assay [1]: JUN Transcription Factor, JUN (gene 3725)
Description: LTEA_HepaRG_JUN: Life Technologies and Expression Analysis (LTEA) Assay for JUN Transcription Factor using HepaRG (AID 2283513). An outline of the steps: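 HepaRG cells, 48 h post-plating, exposed 48 h in serum-free induction medium to 8-point half-log series (top 100 uM, 0.5% DMSO), duplicate; mRNA by qRT-PCR (TaqMan, Fluidigm), normalized to ACTB/GAPDH/POLR2A; bidirectional fit vs DMSO.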

Read-out in assay [2]: Lipase C (LIPC), LIPC (gene 3990)
Nature of the assay: LTEA_HepaRG_LIPC: Life Technologies and Expression Analysis (LTEA) Assay for Lipase C (LIPC) using HepaRG (AID 2283514). An outline of the steps: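 HepaRG cells, 48 h after plating, treated in duplicate for 48 h in serum-free induction medium over 8 half-log concentrations from 100 uM, 0.5% DMSO. LIPC mRNA by TaqMan qRT-PCR normalized to ACTB/GAPDH/POLR2A; bidirectional fit versus DMSO.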

Read-out in assay [3]: Lipoprotein lipase (LPL), LPL (gene 4023)
Nature of the assay: LTEA_HepaRG_LPL: Life Technologies and Expression Analysis (LTEA) Assay for Lipoprotein lipase (LPL) using HepaRG (AID 2283515). An outline of the steps:
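Differentiated HepaRG cells, plated 48 h, then exposed 48 h in serum-free induction medium to 8 concentrations (top 100 uM, half-log steps) in 0.5% DMSO, duplicate. LPL mRNA measured by qRT-PCR, normalized to ACTB, GAPDH and POLR2A.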

Read-out in assay [4]: MicroRNA 122 (MIR122), gene 406906
Description: LTEA_HepaRG_MIR122: Life Technologies and Expression Analysis (LTEA) Assay for MicroRNA 122 (MIR122) using HepaRG (AID 2283516). Further: the transcript read is the microRNA miR-122. An outline of the steps: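 Differentiated human HepaRG cells in serum-free induction medium exposed 48 h to 8 half-log concentrations from 100 uM in 0.5% DMSO, duplicate. MIR122 quantified by Fluidigm TaqMan qRT-PCR, normalised to ACTB, GAPDH, POLR2A; fold change fitted bidirectionally versus DMSO.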

Read-out in assay [5]: matrix metalloproteinase-10 (MMP10), MMP10 (gene 4319)
Description: LTEA_HepaRG_MMP10: Life Technologies and Expression Analysis (LTEA) Assay for matrix metalloproteinase-10 (MMP10) using HepaRG (AID 2283517). An outline of the steps: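 Differentiated HepaRG cells in serum-free induction medium exposed 48 h in duplicate to 8-point half-log series up to 100 uM in 0.5% DMSO. mRNA quantified by qRT-PCR, normalised to ACTB, GAPDH, POLR2A; bidirectional fit versus DMSO.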

Read-out in the next assay: MYC, MYC (gene 4609)
Nature of the assay: LTEA_HepaRG_MYC: Life Technologies and Expression Analysis (LTEA) Assay for MYC using HepaRG (AID 2283518). An outline of the steps:
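Differentiated human HepaRG cells, plated 48 h then switched to serum-free induction medium, were exposed in duplicate for 48 h to 8-point half-log series up to 100 uM in 0.5% DMSO. MYC mRNA measured by qRT-PCR, normalized to ACTB/GAPDH/POLR2A.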

Read-out in assay [6]: Paternally Expressed 10 (PEG10), PEG10 (gene 23089)
Description: LTEA_HepaRG_PEG10: Life Technologies and Expression Analysis (LTEA) Assay for Paternally Expressed 10 (PEG10) using HepaRG (AID 2283520). An outline of the steps:
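Differentiated HepaRG cells exposed 48 h in serum-free induction medium to eight half-log concentrations topping at 100 uM, 0.5% DMSO, in duplicate. PEG10 mRNA quantified by TaqMan qRT-PCR, normalized to ACTB, GAPDH and POLR2A; bidirectional fit versus DMSO.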

Read-out in assay [7]: Nuclear factor NF-kappa-B p105 subunit (Homo sapiens) (UniProt P19838)
Description: LTEA_HepaRG_NFKB1: Life Technologies and Expression Analysis (LTEA) Assay for Nuclear Factor Kappa B Subunit 1 (NFKB1) using HepaRG (AID 2283521).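 On outcome: TaqMan qRT-PCR transcript normalised to ACTB GAPDH and POLR2A housekeeping genes.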 An outline of the steps: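 HepaRG, 48 h exposure; 8-pt half-log series from 100 uM in 0.5% DMSO; duplicates. Readout: NFKB1 mRNA by qRT-PCR (Fluidigm arrays), housekeeping-normalized. Gain/loss fit vs DMSO baseline.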

Read-out in assay [8]: Protein phosphatase 2A (PPP2R4), PTPA (gene 5524)
Description: LTEA_HepaRG_PPP2R4: Life Technologies and Expression Analysis (LTEA) Assay for Protein phosphatase 2A (PPP2R4) using HepaRG (AID 2283522). An outline of the steps: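 Differentiated human HepaRG cells in serum-free induction medium were exposed 48 h to 8 concentrations (top 100 µM, half-log steps, duplicate) in 0.5% DMSO. PPP2R4 mRNA was measured by TaqMan qRT-PCR, normalised to ACTB, GAPDH and POLR2A, and fitted bidirectionally versus DMSO.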

Read-out in assay [9]: Phosphatase and tensin (PTEN), PTEN (gene 5728)
Nature of the assay: LTEA_HepaRG_PTEN: Life Technologies and Expression Analysis (LTEA) Assay for Phosphatase and tensin (PTEN) using HepaRG (AID 2283523). An outline of the steps:
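HepaRG cells, 48 h after plating, exposed in duplicate for 48 h in serum-free induction medium to 8 half-log concentrations up to 100 uM (0.5% DMSO). PTEN mRNA by qRT-PCR, normalized to ACTB, GAPDH, POLR2A; bidirectional fit versus DMSO.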

Read-out in assay [10]: solute carrier (SLC22A1), SLC22A1 (gene 6580)
Description: LTEA_HepaRG_SLC22A1: Life Technologies and Expression Analysis (LTEA) Assay for solute carrier (SLC22A1) using HepaRG (AID 2283524). An outline of the steps:
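Differentiated human HepaRG cells in serum-free induction medium, exposed 48 h in duplicate to 8-point half-log series from 100 µM top in 0.5% DMSO. SLC22A1 mRNA by TaqMan qRT-PCR normalized to ACTB, GAPDH, POLR2A; bidirectional fit versus DMSO.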

Read-out in assay [11]: Pyruvate Dehydrogenase Kinase 4 (PDK4), PDK4 (gene 5166)
Nature of the assay: LTEA_HepaRG_PDK4: Life Technologies and Expression Analysis (LTEA) Assay for Pyruvate Dehydrogenase Kinase 4 (PDK4) using HepaRG (AID 2283525). An outline of the steps: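 HepaRG cells plated 48 h, then switched to serum-free induction medium and exposed in duplicate for 48 h to 8 half-log concentrations from 100 uM in 0.5% DMSO. PDK4 mRNA measured by qRT-PCR, normalized to ACTB, GAPDH and POLR2A; bidirectional fit versus DMSO.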

Read-out in assay [12]: NAD(P)H dehydrogenase [quinone] 1 (NQO1), NQO1 (gene 1728)
Description: LTEA_HepaRG_NQO1: Life Technologies and Expression Analysis (LTEA) Assay for NAD(P)H dehydrogenase [quinone] 1 (NQO1) using HepaRG (AID 2283526). An outline of the steps:
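Differentiated human HepaRG cells in serum-free induction medium, dosed in duplicate for 48 h at 8 half-log concentrations up to 100 uM in 0.5% DMSO. NQO1 mRNA by qRT-PCR normalized to ACTB, GAPDH, POLR2A; bidirectional fit versus DMSO baseline.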

Read-out in assay [13]: Nuclear factor erythroid 2-related factor 2 (Homo sapiens) (UniProt Q16236)
Nature of the assay: LTEA_HepaRG_NFE2L2: Life Technologies and Expression Analysis (LTEA) Assay for Nuclear factor erythroid 2-related factor 2 (NFE2L2) Transcription Factor using HepaRG (AID 2283527).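 On outcome: TaqMan qRT-PCR transcript level normalised to ACTB GAPDH and POLR2A housekeeping genes.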 An outline of the steps: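 Differentiated human HepaRG cells, serum-free induction medium, exposed 48 h in duplicate to eight half-log concentrations up to 100 uM in 0.5% DMSO. NFE2L2 mRNA by Fluidigm TaqMan qRT-PCR, normalised to ACTB, GAPDH, POLR2A; bidirectional change versus DMSO.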

Read-out in assay [14]: succinate dehydrogenase complex iron sulfur subunit B (SDHB), SDHB (gene 6390)
Description: LTEA_HepaRG_SDHB: Life Technologies and Expression Analysis (LTEA) Assay for succinate dehydrogenase complex iron sulfur subunit B (SDHB) using HepaRG (AID 2283528). An outline of the steps:
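Readout is SDHB transcript level by qRT-PCR, normalised to three housekeeping genes and fitted bidirectionally against 0.5% DMSO vehicle. Human HepaRG cells were treated for 48 h at up to 100 uM.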

Read-out in assay [15]: Signal transducer and activator of transcription 3 (Homo sapiens) (UniProt P40763)
Description: LTEA_HepaRG_STAT3: Life Technologies and Expression Analysis (LTEA) Assay for Signal transducer and activator of transcription (STAT3) using HepaRG (AID 2283529). An outline of the steps:
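Differentiated HepaRG cells, serum-free induction medium, dosed 48 h in duplicate, 8 half-log concentrations from 100 uM in 0.5% DMSO. STAT3 mRNA by qRT-PCR, normalised to ACTB, GAPDH, POLR2A; bidirectional fit versus DMSO.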

Read-out in assay [16]: solute carrier (SLCO1B1), SLCO1B1 (gene 10599)
Description: LTEA_HepaRG_SLCO1B1: Life Technologies and Expression Analysis (LTEA) Assay for solute carrier (SLCO1B1) using HepaRG (AID 2283530). An outline of the steps:
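Differentiated human HepaRG cells, plated 48 h, switched to serum-free induction medium and exposed in duplicate for 48 h to 8 half-log concentrations (top 100 uM) in 0.5% DMSO. SLCO1B1 mRNA by TaqMan qRT-PCR, normalized to ACTB/GAPDH/POLR2A.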

Read-out in assay [17]: Transforming Growth Factor (TGFA), TGFA (gene 7039)
Nature of the assay: LTEA_HepaRG_TGFA: Life Technologies and Expression Analysis (LTEA) Assay for Transforming Growth Factor (TGFA) using HepaRG (AID 2283532). An outline of the steps: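 Differentiated HepaRG cells exposed 48 hours in serum-free induction medium, 0.5% DMSO vehicle, 8-point half-log series from 100 uM, in duplicate. TGFA mRNA by TaqMan qRT-PCR, normalised to ACTB, GAPDH, POLR2A; bidirectional fit versus DMSO.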

Chain of Nuclear factor NF-kappa-B p105 subunit (Homo sapiens) (P19838 whole entry, looked up): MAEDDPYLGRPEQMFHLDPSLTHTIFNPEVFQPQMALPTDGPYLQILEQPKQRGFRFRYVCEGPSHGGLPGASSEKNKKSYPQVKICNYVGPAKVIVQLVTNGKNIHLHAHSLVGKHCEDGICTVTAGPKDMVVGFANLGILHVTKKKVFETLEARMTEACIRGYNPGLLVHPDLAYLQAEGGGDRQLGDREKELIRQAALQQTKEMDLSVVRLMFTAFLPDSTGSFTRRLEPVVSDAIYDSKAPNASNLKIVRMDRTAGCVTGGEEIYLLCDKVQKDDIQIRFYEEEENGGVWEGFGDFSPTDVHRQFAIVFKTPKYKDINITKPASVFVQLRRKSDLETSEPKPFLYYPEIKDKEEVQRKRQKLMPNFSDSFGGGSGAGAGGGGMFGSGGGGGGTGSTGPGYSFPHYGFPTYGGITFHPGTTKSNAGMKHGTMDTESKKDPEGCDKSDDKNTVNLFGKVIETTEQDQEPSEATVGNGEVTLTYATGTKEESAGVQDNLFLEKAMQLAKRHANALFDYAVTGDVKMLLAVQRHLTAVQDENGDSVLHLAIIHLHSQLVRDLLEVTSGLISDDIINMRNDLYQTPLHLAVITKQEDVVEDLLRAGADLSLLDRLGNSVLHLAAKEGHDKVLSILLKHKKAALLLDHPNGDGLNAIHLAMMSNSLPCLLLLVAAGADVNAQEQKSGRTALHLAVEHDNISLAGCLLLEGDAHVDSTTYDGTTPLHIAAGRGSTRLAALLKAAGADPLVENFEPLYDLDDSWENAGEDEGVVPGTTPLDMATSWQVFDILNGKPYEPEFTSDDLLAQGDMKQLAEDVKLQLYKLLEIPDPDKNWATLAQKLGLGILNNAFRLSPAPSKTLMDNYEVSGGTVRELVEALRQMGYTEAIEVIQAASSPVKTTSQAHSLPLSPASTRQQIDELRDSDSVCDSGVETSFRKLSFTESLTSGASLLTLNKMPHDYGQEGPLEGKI
Chain of Nuclear factor erythroid 2-related factor 2 (Homo sapiens) (Q16236 whole entry, looked up): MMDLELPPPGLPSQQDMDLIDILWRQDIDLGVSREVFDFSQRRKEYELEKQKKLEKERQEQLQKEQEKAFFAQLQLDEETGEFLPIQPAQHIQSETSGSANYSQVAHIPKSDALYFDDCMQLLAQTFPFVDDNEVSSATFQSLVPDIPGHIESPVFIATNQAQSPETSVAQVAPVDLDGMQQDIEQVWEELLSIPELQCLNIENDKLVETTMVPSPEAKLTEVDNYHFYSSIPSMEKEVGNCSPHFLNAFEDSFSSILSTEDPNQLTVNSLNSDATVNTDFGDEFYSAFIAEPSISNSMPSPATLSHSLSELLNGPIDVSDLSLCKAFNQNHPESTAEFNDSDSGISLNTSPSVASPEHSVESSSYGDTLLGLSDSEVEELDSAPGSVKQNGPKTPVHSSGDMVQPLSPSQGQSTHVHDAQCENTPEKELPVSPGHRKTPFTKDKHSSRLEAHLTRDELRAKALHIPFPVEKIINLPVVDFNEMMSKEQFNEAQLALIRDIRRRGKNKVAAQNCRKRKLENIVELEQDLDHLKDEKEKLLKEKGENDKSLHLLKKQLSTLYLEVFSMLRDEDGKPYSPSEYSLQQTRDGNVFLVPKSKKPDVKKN
Chain of Signal transducer and activator of transcription 3 (Homo sapiens) (P40763 whole entry, looked up): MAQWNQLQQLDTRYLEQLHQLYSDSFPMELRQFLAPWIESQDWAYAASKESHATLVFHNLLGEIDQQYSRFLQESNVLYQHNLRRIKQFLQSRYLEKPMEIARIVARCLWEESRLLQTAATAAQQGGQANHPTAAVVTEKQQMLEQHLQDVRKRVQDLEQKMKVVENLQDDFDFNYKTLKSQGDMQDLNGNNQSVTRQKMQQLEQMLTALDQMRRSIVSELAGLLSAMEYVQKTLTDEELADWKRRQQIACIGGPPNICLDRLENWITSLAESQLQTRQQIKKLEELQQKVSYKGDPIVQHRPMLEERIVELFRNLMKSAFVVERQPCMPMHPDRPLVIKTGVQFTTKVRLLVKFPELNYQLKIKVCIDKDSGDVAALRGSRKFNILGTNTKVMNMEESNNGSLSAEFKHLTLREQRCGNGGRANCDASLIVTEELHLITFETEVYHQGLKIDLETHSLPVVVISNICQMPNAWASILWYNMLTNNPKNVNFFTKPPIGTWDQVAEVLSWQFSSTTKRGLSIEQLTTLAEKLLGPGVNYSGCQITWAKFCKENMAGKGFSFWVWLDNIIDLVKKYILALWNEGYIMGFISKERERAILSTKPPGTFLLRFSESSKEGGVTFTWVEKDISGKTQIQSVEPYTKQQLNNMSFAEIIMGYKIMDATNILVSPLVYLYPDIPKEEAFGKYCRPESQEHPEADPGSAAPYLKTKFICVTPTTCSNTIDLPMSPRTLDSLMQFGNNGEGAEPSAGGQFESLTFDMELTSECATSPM

With `O=c1n(CC2CO2)c(=O)n(CC2CO2)c(=O)n1CC1CO1` (centres undefined), the outcome is “inactive” in assay [1]; “inactive” in assay [3]; “inactive” in assay [4]; “inactive” in assay [5]; “inactive” in the assay with MYC, MYC (gene 4609); “inactive” in assay [6]. In addition, the outcome in [7], in [8], in [9], in [10], in [11] and in assay [12] was inactive. Moreover, the outcome in assay [13], in assay [14], in assay [15], in assay [16] and in assay [17] was inactive. Moreover, the half-maximal activity concentration (AC50) in assay [2] was 71.5 µM (active).

For the compound `COC(=O)CC(=O)OC`, the outcome is “inactive” in assay [1]; “inactive” in [2]; “inactive” in assay [3]; “inactive” in [4]; “inactive” in assay [5]; “inactive” with MYC, MYC (gene 4609). The outcome in [8], in assay [9], in assay [10], in assay [11], in assay [12] and in [13] was inactive. Further, the result in assay [14], in assay [15], in assay [16] and in assay [17] was inactive. In addition, the AC50 in assay [6] was 50 µM (active).

Take `O=C(NS(=O)(=O)/C=C/c1ccccc1)c1ccc(F)cc1Cl`: the outcome was “inactive” in assay [1]; “inactive” in assay [2]; “inactive” in assay [3]; “inactive” in assay [4]; “inactive” in [5]; “inactive” with MYC, MYC (gene 4609). Further, the outcome in assay [7], in assay [8], in assay [9], in assay [10], in assay [12] and in assay [13] was inactive. Further, the outcome in assay [14], in assay [15], in [16] and in [17] was inactive. Also, the AC50 in assay [6] was 21.3 µM (active); in assay [11], 26.4 µM (active).

Turning to `COc1cccc(-c2ccc(/C=C\CN3CCCCCC3)cc2Cl)c1`, the AC50 in assay [1] is 73.9 µM (active); in assay [2], 70.6 µM (active); in [3] it was 79 µM (active); in [5], 71.3 µM (active); with MYC, MYC (gene 4609) it was 81.1 µM (active); in assay [6] it was 59 µM (active). The half-maximal activity concentration (AC50) in [7] was 45.2 µM (active); in assay [10], 74.4 µM (active); in assay [11], 74.1 µM (active); in [13] it was 65.7 µM (active); in [16], 74.6 µM (active); in assay [17], 74.4 µM (active). The result in assay [4], in [8], in assay [9], in [12], in assay [14] and in [15] was inactive.

As for `CC[C@H]1CC[C@H](NCc2cc3c(cc2OC)[C@H]2C[C@H]2C(=O)N3C)[C@H](c2ccccc2)N1`, the outcome in assay [1] was “inactive”; in assay [2], “inactive”; in assay [4] it was “inactive”; in assay [5], “inactive”; with MYC, MYC (gene 4609), “inactive”; in assay [6], “inactive”. The result in assay [7], in assay [8], in assay [9], in assay [10], in assay [11] and in assay [12] was inactive. The outcome in assay [13], in [14], in assay [15], in assay [16] and in assay [17] was inactive. Further, the AC50 in [3] was 50 µM (active).
